In the supplement of paper PMC12067093, “Discovery and optimisation of a covalent ligand for TRIM25 and its application to targeted protein ubiquitination” (Chemical Science, 2025):
Of roughly 21,000 targets only a part is listed; those with the largest changes were picked by preference.

Compound: Cc1cc(ccc1-c1ccccc1)C(=O)N1CCCN(CC1)C(=O)CCl [compound 10]
Test: probe-labelled cysteine peptide fold change vs DMSO (competition) (log2 fold change); higher = less target engagement (more negative = stronger competition)
Conditions: THP-1, incubation time: 4 h
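Also: competitive profiling in live THP-1 cells: cysteine peptides tagged with an iodoacetamide desthiobiotin (IA-DTB) probe, intensity after compound treatment relative to DMSO-treated cells.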

Chain of UniProt Q8NBU5 (Q8NBU5 whole entry, looked up): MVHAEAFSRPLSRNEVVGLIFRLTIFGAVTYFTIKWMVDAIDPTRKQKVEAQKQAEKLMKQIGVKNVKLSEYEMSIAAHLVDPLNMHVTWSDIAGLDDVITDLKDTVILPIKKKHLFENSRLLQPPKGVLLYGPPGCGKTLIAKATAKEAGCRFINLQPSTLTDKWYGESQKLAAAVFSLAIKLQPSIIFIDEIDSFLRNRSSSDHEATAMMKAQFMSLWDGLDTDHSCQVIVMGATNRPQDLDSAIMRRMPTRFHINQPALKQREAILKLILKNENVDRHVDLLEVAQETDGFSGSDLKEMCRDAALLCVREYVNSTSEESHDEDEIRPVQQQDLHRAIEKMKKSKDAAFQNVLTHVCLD
Chain of UniProt Q9P2R3 (Q9P2R3 whole entry, looked up): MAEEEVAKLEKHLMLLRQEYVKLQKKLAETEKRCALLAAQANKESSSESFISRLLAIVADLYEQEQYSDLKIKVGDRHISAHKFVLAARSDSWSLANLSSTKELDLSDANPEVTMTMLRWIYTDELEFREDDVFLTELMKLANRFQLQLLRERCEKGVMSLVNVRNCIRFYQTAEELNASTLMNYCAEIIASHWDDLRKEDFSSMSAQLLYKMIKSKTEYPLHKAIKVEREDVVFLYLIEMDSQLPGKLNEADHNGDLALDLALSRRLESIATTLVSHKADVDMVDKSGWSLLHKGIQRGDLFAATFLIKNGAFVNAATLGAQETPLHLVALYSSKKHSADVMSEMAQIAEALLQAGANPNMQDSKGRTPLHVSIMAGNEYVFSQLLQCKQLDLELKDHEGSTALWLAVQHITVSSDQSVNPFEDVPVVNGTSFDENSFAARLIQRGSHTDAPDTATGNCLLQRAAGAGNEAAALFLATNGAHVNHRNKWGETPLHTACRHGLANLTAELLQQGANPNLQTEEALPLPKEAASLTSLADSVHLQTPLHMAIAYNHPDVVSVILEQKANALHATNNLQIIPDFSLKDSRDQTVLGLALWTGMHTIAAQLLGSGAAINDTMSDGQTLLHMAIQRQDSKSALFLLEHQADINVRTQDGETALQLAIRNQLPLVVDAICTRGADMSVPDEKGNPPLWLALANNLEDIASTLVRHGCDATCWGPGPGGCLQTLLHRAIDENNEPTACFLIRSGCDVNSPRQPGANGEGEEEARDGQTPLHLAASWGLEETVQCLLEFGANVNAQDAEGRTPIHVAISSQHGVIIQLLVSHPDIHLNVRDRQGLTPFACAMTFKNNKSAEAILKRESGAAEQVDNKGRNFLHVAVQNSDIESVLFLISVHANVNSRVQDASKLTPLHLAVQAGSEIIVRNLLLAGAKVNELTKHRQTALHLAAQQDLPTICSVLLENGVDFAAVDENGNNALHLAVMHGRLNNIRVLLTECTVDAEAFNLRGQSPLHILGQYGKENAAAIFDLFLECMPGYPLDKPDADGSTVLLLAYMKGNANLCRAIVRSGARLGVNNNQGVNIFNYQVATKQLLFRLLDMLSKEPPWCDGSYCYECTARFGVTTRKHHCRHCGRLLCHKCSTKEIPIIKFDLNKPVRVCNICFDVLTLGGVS
Chain of UniProt Q9NVV5 (Q9NVV5 whole entry): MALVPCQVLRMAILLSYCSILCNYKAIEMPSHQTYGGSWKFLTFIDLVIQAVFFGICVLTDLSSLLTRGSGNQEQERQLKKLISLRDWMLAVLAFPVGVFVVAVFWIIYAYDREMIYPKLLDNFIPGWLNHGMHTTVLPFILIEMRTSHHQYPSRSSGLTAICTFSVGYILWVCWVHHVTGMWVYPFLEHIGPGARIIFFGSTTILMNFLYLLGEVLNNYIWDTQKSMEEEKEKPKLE
Chain of UniProt Q9Y6D6 (Q9Y6D6 whole entry, looked up): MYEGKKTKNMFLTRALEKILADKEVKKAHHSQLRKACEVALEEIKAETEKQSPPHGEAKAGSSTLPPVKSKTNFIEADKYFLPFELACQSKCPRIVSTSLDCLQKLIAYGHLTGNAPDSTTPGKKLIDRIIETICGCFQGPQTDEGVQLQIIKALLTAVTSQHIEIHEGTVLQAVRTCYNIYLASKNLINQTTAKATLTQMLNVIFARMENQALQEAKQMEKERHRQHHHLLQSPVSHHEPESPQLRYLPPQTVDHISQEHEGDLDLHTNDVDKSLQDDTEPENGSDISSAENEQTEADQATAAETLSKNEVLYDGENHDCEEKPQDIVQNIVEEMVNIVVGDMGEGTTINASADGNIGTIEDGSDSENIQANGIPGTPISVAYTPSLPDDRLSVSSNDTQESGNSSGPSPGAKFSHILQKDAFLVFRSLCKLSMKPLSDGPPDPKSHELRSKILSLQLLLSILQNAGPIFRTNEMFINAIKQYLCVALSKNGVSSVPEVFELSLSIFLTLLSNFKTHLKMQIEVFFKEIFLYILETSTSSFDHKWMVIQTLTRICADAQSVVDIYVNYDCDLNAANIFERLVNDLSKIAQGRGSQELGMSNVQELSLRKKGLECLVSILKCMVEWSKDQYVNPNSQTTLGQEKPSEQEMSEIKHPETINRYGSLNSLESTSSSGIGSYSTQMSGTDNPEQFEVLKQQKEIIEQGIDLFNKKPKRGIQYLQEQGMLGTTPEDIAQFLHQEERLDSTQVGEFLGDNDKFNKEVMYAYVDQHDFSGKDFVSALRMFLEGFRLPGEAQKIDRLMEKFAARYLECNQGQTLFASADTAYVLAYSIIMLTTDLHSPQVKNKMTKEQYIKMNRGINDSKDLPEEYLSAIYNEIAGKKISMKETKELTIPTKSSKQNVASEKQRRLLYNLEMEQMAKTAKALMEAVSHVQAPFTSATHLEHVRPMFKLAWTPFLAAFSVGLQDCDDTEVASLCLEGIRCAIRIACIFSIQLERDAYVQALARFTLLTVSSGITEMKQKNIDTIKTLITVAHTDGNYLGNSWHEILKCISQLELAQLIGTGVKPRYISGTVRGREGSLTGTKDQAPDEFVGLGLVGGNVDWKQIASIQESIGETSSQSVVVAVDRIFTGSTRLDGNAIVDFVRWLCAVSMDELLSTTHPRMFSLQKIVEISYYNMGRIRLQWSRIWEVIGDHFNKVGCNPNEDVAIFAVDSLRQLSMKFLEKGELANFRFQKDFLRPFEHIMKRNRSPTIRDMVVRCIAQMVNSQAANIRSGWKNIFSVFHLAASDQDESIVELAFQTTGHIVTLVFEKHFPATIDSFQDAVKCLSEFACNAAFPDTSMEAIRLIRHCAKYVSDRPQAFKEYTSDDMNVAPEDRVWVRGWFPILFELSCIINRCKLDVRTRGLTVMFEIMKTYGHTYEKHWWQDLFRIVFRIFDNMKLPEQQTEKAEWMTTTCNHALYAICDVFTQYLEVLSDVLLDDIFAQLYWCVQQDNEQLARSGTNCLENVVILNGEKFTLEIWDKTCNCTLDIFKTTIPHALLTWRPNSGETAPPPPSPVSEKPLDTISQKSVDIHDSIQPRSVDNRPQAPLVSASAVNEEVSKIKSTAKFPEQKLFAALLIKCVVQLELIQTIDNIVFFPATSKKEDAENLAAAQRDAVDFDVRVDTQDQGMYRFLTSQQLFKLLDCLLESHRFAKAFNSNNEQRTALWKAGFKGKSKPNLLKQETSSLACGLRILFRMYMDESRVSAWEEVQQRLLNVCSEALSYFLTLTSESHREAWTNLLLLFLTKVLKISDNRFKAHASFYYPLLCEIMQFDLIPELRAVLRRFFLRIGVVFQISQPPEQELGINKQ
Chain of UniProt O43823 (O43823 whole entry, looked up): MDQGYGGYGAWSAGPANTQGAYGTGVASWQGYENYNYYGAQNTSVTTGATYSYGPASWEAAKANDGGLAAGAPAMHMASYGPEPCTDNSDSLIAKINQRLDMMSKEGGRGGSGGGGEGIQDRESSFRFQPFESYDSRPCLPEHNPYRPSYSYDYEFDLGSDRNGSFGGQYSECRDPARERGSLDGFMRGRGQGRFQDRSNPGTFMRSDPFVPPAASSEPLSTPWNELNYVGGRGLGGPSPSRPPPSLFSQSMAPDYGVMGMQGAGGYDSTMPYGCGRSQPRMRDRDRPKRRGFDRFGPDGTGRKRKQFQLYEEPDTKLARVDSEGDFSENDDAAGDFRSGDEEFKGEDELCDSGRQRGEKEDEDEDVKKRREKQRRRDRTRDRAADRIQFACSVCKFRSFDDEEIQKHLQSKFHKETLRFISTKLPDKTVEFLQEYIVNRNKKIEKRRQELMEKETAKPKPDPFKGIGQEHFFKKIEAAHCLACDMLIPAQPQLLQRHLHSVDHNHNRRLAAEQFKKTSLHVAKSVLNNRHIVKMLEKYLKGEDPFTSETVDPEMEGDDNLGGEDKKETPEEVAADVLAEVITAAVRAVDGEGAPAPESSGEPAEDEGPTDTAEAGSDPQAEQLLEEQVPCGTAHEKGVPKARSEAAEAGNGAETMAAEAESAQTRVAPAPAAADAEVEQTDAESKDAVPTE
Chain of UniProt Q15052 (Q15052 whole entry, looked up): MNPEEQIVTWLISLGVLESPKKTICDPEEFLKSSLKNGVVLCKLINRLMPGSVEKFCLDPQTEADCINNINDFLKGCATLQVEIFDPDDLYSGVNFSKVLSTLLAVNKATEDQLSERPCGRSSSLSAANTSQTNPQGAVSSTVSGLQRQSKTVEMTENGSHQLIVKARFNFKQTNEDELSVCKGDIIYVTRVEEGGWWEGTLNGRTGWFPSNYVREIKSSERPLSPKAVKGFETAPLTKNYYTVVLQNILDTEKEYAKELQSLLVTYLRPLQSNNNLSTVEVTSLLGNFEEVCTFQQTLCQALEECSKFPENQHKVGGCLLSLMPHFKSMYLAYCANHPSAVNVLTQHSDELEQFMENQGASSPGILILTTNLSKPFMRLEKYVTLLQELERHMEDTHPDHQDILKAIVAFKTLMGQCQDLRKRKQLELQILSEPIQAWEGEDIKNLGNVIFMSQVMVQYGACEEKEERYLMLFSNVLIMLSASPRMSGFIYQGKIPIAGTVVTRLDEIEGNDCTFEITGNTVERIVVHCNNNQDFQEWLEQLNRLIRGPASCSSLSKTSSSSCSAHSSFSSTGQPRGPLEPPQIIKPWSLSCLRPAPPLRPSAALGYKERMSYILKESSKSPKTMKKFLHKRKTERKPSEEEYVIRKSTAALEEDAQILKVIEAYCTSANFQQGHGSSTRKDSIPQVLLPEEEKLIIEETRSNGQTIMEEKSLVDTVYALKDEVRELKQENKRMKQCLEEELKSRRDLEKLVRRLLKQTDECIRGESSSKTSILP

Row | Target | probe-labelled cysteine peptide fold change (10 µM) | probe-labelled cysteine peptide fold change (50 µM)
1 | ALDH3A2_P51648_226_DCDLDIVCR (UniProt P51648) | -0.0334 | -0.00592
2 | AKAP8_O43823_395_IQFACSVCK (UniProt O43823) | 0.0747 | -0.348
3 | AKR1B1_P15121_299+304_VCALLSCTSHK (UniProt P15121) | -0.497 | -2.06
4 | ATL2_Q8NHH9_293_HIHNCFSNLGCFLLPHPGLK (UniProt Q8NHH9) | -0.0463 | -0.137
5 | ACTR3_P61158_8+12_LPACVVDCGTGYTK (UniProt P61158) | -0.243 | -0.313
6 | ALDH9A1_P49189_45_VIATFTCSGEK (UniProt P49189) | -0.00832 | 0.0216
7 | ARHGEF6_Q15052_319_VGGCLLSLMPHFK (UniProt Q15052) | -0.297 | -0.105
8 | ARHGAP25_P42331_448_CFLTSAFQGANSSK (UniProt P42331) | -0.526 | -1.52
9 | ARFGEF1_Q9Y6D6_1729_QETSSLACGLR (UniProt Q9Y6D6) | -0.151 | 0.114
10 | AIG1_Q9NVV5_6_MALVPCQVLR (UniProt Q9NVV5) | -0.836 | -1.35
11 | ATM_Q13315_2323_KLDASCAANNPSLK (UniProt Q13315) | -0.12 | -0.242
12 | AKR7A2_O43488_132+156_RLQCPQVDLFYLHAPDHGTPVEETLHACQR (UniProt O43488) | -0.245 | -0.374
13 | ANKFY1_Q9P2R3_742_AIDENNEPTACFLIR (UniProt Q9P2R3) | -0.0754 | -0.213
14 | ATAD1_Q8NBU5_229_AQFMSLWDGLDTDHSCQVIVMGATNRPQDLDSAIMR (UniProt Q8NBU5) | 0.117 | 0.088
